PubChem BioAssay (NCATS)
Results filed as inconclusive are left out. Entries that show only a call come without a potency. A number with no mark means an inactive call. Active and inactive are the calls of the source. Unless noted, calls come from the whole dose curve; as a rule, active = well fitted curve in the direction sought with a large enough effect in the repeat runs; inconclusive = weak or mixed curves; inactive = no such curve, though single readings can be large; an effect the other way counts as inactive or inconclusive.

Key:
[1] = A High-Content qHTS Against Drug Library for the Identification of Small Molecules that Inhibit DYT1 Early Onset Primary Dystonia-Associated Cell Pathology (AID 1645839; calls by dose curve)
How it was run: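 High-content imaging quantified EGFP-TorsinA mislocalization in HEK293-derived cells inducibly expressing DYT1 mutant torsinA, after 48 h exposure to compound given together with tetracycline induction. Cell count served as a toxicity channel alongside %pathology.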

[2] = target: Cytochrome P450 2D6 (Homo sapiens) (UniProt P10635); experiment: Cytochrome P450 family 2 subfamily D member 6 (CYP2D6) small molecule antagonists: luciferase biochemical (cell-free) qHTS assay (AID 1645840); note: nearly all actives have a fitted effect of over 55% in size; note: potency is the fitted concentration of half-maximal effect
How it was run: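 P450-Glo CYP2D6 system: proluciferin substrate converted by enzyme to luciferin, read by luminescence proportional to activity. Enzyme-substrate mix with compound 10 min at room temperature, then NADPH regeneration 1 h before detection reagent.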

[3] = target: Cytochrome P450 2C9 (Homo sapiens) (UniProt P11712); experiment: Cytochrome P450 family 2 subfamily C member 9 (CYP2C9) small molecule antagonists: luciferase biochemical (cell-free) qHTS assay (AID 1645842); note: nearly all actives have a fitted effect of over 55% in size; note: potency is the fitted concentration of half-maximal effect
How it was run: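 P450-Glo CYP2C9 system: proluciferin substrate with enzyme in mix containing 0.4% BSA, 10 min at room temperature, then NADPH regeneration solution added and incubated 1 h at 37C. Detection reagent stopped reaction; luminescence read after 20 min as RLU.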

[4] = target: Cytochrome P450 3A4 (Homo sapiens) (UniProt P08684); experiment: Cytochrome P450 family 3 subfamily A member 4 (CYP3A4) small molecule antagonists: luciferase qHTS assay (AID 1645841); note: nearly all actives have a fitted effect of over 45% in size
How it was run: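 Luminescent CYP3A4 activity readout: compounds plus enzyme-substrate mix 10 min at room temperature, reaction started with NADPH regenerating system for 1 h, stopped with detection reagent, read after 20 min. Ketoconazole served as control.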

[5] = Primary qHTS for inhibitors of nuclear receptor binding SET domain protein 2 (NSD2) in an isogenic RCH-ACV NSD2 p.E1099K mutant (9B) (AID 1645876; active = well fitted curve in the direction sought with a large enough effect; an effect the other way counts as inactive or inconclusive; note: nearly all actives have a fitted effect of over 70% in size)
[6] = Primary qHTS for inhibitors of nuclear receptor binding SET domain protein 2 (NSD2) in an RCH-ACV wild type WT cells (2C) (AID 1645877; active = well fitted curve in the direction sought with a large enough effect; an effect the other way counts as inactive or inconclusive; note: nearly all actives have a fitted effect of over 70% in size)
[7] = NCATS anti-infectives library activity on HEK293 viability as a counter-qHTS vs the C. elegans viability qHTS (AID 1745854; active = well fitted curve in the direction sought with a large enough effect; an effect the other way counts as inactive or inconclusive;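 note: HEK293 cells exposed to compounds for 24 hr before the viability read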)
How it was run: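 Counter-screen for cytotoxicity: HEK293, 24 hr, 37C, compounds up to 41.7 uM final (a dilution series, 1:5). Readout CellTiter-Glo luminescence, 10 min RT. Digitonin control, […] uM final.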

[8] = target: Glutathione peroxidase 1 (Homo sapiens) (UniProt P07203); experiment: Primary qHTS Assay for Inhibitors of Recombinant Selenoprotein Glutathione Peroxidase 1 (GPX1) (AID 1845191; active = well fitted curve in the direction sought with a large enough effect; an effect the other way counts as inactive or inconclusive; note: nearly all actives have a fitted effect of over 65% in size)
How it was run: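 NADPH consumption tracked by fluorescence at 340/450 nm between t=0 and t=15 min, room temperature. Final mix: 10 nM GPX1, 100 nM glutathione reductase, 1 mM GSH, 0.5 mM NADPH, 0.5 mM cumene hydroperoxide, 0.01% BSA; 30 min compound–enzyme preincubation.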

[9] = NCATS anti-infectives library activity on the primary C. elegans qHTS viability assay (AID 1745855; calls by dose curve); details: C. elegans worm area imaging, day 7; at 41.8 µM (top of the series)
Description: Assay Development and Screening Technology Laboratory (ADST)
National Center for Advancing Translational Sciences (NCATS), Rockville, MD
National Institute of Health (NIH), Bethesda, Maryland
Caenorhabditis elegans has helped elucidate the evolutionarily conserved genetics underlying pathways and cellular processes implicated in human disease and may be ideally positioned to reveal novel pharmacological properties of exiting drugs. The organism's short life cycle and microscopic size is applicable to the technical requirements of high-throughput screening. Here a quantitative high-throughput screening (qHTS)-based forward chemical biology platform has been developed using C. elegans. 384-well microtiter plate laser scanning cytometry was used in the rapid detection and quantification of the fluorescent protein-encoded phenotype to score worm viability. […]
1. […] P. (2006) Quantitative high-throughput screening: A titration-based approach that efficiently identifies biological activities in large chemical libraries, P Natl Acad Sci USA 103, 11473-11478.
2. […] P., and Inglese, J. (2006) Fluorescent protein-based cellular assays analyzed by laser-scanning microplate cytometry in 1536-well plate format, Method Enzymol 414, 566-589. […]
SEQUENCE No. (e.g., 1, 2, 3, etc.); […] (e.g., C. elegans, Compounds, Incubation, Read, etc.); VALUE and DESCRIPTION. […]

[10] = target: N-terminal Xaa-Pro-Lys N-methyltransferase 1 (Homo sapiens) (UniProt Q9BV86); experiment: Confirmatory qHTS for Inhibitors of N-terminal methyltransferase 1 (NTMT1): MTaseGlo Assay (AID 1645874; active = well fitted curve in the direction sought with a large enough effect; an effect the other way counts as inactive or inconclusive;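 note: luminescence from SAH made as NTMT1 methylates SPKRIA peptide using SAM; nearly all actives have a fitted effect of over 65% in size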)
How it was run: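 Inhibition was derived from luminescence after SAH-to-ATP conversion, scaled between no-enzyme and DMSO wells, then fitted by 4-parameter Hill. Conditions: 125 nM NTMT1, 100 uM SAM, 1 uM SPKRIA, 30 min RT.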

Chain of Cytochrome P450 2C9 (Homo sapiens) (P11712 whole entry, looked up): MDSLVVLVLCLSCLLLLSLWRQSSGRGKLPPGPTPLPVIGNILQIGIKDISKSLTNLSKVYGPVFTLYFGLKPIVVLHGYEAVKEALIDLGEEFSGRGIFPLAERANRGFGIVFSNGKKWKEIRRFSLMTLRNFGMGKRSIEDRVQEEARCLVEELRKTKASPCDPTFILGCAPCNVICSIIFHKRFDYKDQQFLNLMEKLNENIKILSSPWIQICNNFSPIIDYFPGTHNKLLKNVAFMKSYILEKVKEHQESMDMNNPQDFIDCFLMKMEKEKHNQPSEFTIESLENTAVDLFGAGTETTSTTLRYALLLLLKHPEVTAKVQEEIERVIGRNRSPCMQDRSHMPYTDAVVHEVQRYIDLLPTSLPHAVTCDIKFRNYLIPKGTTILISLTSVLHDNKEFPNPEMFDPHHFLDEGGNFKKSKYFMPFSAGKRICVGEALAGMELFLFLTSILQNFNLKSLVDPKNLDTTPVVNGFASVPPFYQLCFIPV
Chain of Glutathione peroxidase 1 (Homo sapiens) (P07203 whole entry, looked up): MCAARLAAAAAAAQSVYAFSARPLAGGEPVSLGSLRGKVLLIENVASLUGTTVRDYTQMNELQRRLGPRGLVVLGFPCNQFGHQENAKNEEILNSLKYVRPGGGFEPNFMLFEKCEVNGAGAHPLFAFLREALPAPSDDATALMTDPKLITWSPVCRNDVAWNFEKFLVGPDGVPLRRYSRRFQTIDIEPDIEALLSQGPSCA
Chain of Cytochrome P450 3A4 (Homo sapiens) (P08684 whole entry, looked up): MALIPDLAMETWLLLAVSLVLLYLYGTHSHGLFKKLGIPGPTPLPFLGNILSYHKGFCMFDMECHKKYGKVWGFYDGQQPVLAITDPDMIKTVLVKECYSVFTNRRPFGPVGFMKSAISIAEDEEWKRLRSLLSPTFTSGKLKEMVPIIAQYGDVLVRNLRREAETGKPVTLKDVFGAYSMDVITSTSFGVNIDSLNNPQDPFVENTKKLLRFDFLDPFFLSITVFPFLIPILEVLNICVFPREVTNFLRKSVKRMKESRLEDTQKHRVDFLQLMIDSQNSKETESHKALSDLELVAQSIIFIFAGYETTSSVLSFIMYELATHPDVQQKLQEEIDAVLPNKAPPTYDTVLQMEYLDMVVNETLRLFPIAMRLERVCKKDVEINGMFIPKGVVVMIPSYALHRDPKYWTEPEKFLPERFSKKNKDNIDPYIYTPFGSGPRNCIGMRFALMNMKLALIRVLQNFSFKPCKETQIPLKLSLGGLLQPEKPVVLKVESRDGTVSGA
Chain of Cytochrome P450 2D6 (Homo sapiens) (P10635 whole entry, looked up): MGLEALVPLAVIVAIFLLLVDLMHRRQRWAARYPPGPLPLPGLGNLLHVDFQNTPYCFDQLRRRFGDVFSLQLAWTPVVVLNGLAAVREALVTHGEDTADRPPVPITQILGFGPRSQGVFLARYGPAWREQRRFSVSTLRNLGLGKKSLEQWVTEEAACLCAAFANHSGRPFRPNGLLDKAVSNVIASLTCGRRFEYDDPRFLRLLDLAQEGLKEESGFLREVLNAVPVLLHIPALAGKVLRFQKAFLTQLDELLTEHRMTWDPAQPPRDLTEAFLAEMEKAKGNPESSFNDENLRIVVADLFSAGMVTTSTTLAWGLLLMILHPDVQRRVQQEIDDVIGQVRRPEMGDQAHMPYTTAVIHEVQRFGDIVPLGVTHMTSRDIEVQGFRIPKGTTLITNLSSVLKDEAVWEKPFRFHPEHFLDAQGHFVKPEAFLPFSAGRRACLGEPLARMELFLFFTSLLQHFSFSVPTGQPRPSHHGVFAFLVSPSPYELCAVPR
Chain of N-terminal Xaa-Pro-Lys N-methyltransferase 1 (Homo sapiens) (Q9BV86 whole entry, looked up): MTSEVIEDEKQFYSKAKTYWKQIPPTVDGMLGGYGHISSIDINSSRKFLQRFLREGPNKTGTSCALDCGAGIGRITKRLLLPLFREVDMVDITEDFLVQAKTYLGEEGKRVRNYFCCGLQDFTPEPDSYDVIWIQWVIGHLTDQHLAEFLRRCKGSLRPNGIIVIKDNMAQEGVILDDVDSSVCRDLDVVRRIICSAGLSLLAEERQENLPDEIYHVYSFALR

CC(=O)SC[C@@H](Cc1ccccc1)C(=O)NCC(=O)OCc1ccccc1
Potency [1]: inactive
Potency [2]: 6.17 µM (active)
Potency [3]: 1.23 µM (active)

O=C(O)Cc1ccc(CCNS(=O)(=O)c2ccc(Cl)cc2)cc1
Potency [1]: inactive
Potency [2]: inactive

OCc1ccc(Cl)cc1Cl
Potency [1]: inactive
Potency [2]: inactive
outcome [4]: inactive
Potency [3]: inactive
Potency [5]: inactive
Potency [6]: inactive
outcome [7]: inactive
Potency [8]: inactive

CCN(CC)CC1CCCCN1CC(=O)N1c2ccccc2C(=O)Nc2cccnc21 (configuration not stated)
Potency [1]: inactive
Potency [2]: inactive
outcome [4]: inactive

Nc1ncnc(Nc2ccccc2)n1
Potency [1]: inactive
Potency [2]: inactive
Potency [3]: inactive
Potency [5]: inactive
Potency [6]: inactive

NS(=O)(=O)c1ccc(C(=O)O)cc1
Potency [1]: inactive
Potency [2]: inactive
Potency [3]: inactive
Potency [5]: inactive
Potency [6]: inactive

CC[C@]12CCCN3CCc4c(n(c5ccccc45)[C@@](O)(C(=O)OC)C1)[C@@H]32
Potency [1]: inactive
Potency [2]: 11 µM (active)
Potency [3]: inactive
Potency [5]: inactive
Potency [6]: inactive

C[C@@H](N)C(=O)O
Potency [1]: inactive
Potency [2]: inactive
outcome [4]: inactive
Potency [3]: inactive
Potency [5]: inactive
Potency [6]: inactive

O=C1c2ccccc2C(=O)C1c1ccc(Br)cc1
Potency [1]: inactive
Potency [2]: inactive
Potency [3]: 2.19 µM (active)
Potency [5]: inactive
Potency [6]: inactive

CC1CCN(CCCC(=O)c2ccc(F)cc2)CC1
Potency [1]: inactive
Potency [2]: 0.195 µM (active)
Potency [3]: inactive
Potency [5]: inactive
Potency [6]: inactive

CN1C(=O)CC(c2ccccc2)C1=O (configuration not stated)
Potency [1]: inactive
Potency [2]: inactive
Potency [3]: inactive
Potency [5]: inactive
Potency [6]: inactive

Cc1cc(=O)[nH]c(=S)[nH]1
Potency [1]: inactive
Potency [2]: inactive
Potency [3]: inactive

C[N+]1(C)CCCC(OC(=O)C(O)(c2ccccc2)c2ccccc2)C1 (configuration not stated)
Potency [1]: inactive
Potency [2]: 12.3 µM (active)
Potency [3]: inactive
Potency [5]: inactive
Potency [6]: inactive

Cn1c(=O)c2c(ncn2CCO)n(C)c1=O
Potency [1]: inactive
Potency [2]: inactive
Potency [3]: inactive
Potency [5]: inactive

O=C(CN1CCNCC1)NC1CCCCC1
Potency [1]: inactive
Potency [2]: inactive
outcome [4]: inactive
Potency [3]: inactive
Potency [5]: inactive
Potency [6]: inactive

NCc1ccc(S(N)(=O)=O)cc1
Potency [1]: inactive
Potency [2]: inactive
outcome [4]: inactive
outcome [7]: inactive
outcome [9]: inactive

C[n+]1ccccc1/C=N/O
Potency [1]: inactive
Potency [2]: inactive
Potency [3]: inactive
Potency [5]: inactive
Potency [6]: inactive

CCCCCCCCCCCCCCCCN
Potency [1]: inactive
Potency [2]: inactive
outcome [4]: inactive
Potency [3]: inactive

COC(=O)c1cccnc1
Potency [1]: inactive
Potency [2]: inactive
Potency [3]: inactive
Potency [5]: inactive

CCN(CC)S(=O)(=O)c1ccc(C(=O)O)cc1
Potency [1]: inactive
Potency [2]: inactive
outcome [4]: inactive
Potency [5]: inactive
Potency [6]: inactive

CC(=O)N1C[C@H](O)C[C@H]1C(=O)O
Potency [1]: inactive
Potency [2]: inactive
Potency [3]: inactive

CC(=O)NS(=O)(=O)c1ccc(N)cc1
Potency [1]: inactive
Potency [2]: inactive
outcome [4]: inactive
Potency [5]: inactive
Potency [6]: inactive

Cc1cc(-n2nc3ccc(Cl)cc3n2)c(O)c(C(C)(C)C)c1
Potency [1]: inactive
Potency [2]: inactive
Potency [3]: inactive
Potency [5]: inactive
Potency [6]: inactive

NNc1nnc(NN)c2ccccc12
Potency [1]: inactive
Potency [2]: 22.9 µM (active)
Potency [3]: inactive

CNc1c2c(nn1C)CCCC2
Potency [1]: inactive
Potency [2]: inactive
Potency [3]: inactive

CC[N+](CC)(CC(=O)Nc1c(C)cccc1C)Cc1ccccc1
Potency [1]: inactive
Potency [2]: inactive
Potency [3]: inactive
Potency [5]: inactive
Potency [6]: inactive

C[C@@H](c1ncncc1F)C(O)(Cn1cncn1)c1ccc(F)cc1F (some centres not stated)
Potency [1]: inactive
Potency [2]: inactive

NC(N)=NS(=O)(=O)c1ccc(N)cc1
Potency [1]: inactive
Potency [2]: inactive
outcome [4]: inactive
Potency [3]: inactive
Potency [5]: inactive
Potency [6]: inactive
Potency [8]: inactive

O=c1[nH]c(=O)c2ccccc2o1
Potency [1]: inactive
Potency [2]: inactive
Potency [3]: inactive
Potency [5]: inactive
Potency [6]: inactive

NNC(=O)CP(=O)(c1ccccc1)c1ccccc1
Potency [1]: inactive
Potency [2]: inactive
Potency [3]: 15.5 µM (active)

Cc1c(NC(=O)c2cccnc2)c(=O)n(-c2ccccc2)n1C
Potency [1]: inactive
Potency [2]: inactive
Potency [3]: inactive

O=c1[nH]cnc2nc[nH]c12
Potency [1]: inactive
Potency [2]: inactive
Potency [3]: inactive
Potency [10]: inactive
Potency [5]: inactive
Potency [6]: inactive

O=C(Cn1ccnc1[N+](=O)[O-])NCc1ccccc1
Potency [1]: inactive
Potency [2]: inactive
Potency [3]: inactive
Potency [5]: inactive
Potency [6]: inactive

C/C=C/C(=O)N(CC)c1ccccc1C
Potency [1]: inactive
Potency [2]: inactive
outcome [4]: inactive
Potency [3]: inactive
Potency [5]: inactive
Potency [6]: inactive
Potency [8]: inactive

O=C(O)c1ccc[n+]([O-])c1
Potency [1]: inactive
Potency [2]: inactive
Potency [3]: inactive

O=C(O)c1ccccc1C(=O)Nc1ccc(S(=O)(=O)Nc2nccs2)cc1
Potency [1]: inactive
Potency [2]: inactive
Potency [3]: inactive
Potency [5]: inactive
Potency [6]: inactive

NC(=O)NS(=O)(=O)c1ccc(N)cc1
Potency [1]: inactive
Potency [2]: inactive
Potency [3]: inactive

N[C@@H](Cc1ccc(O)cc1)C(=O)O
% pathology change, negative = correction [1]: -10.7% [at 9.22 µM]
